Screens as filed in PubChem BioAssay.
TDP1 cell CPT: qHTS for Inhibitors of human tyrosyl-DNA phosphodiesterase 1 (TDP1): qHTS in cells in presence of CPT; Potency, µM (series often up to 46.2 µM), inactives show at the top dose activity change, negative = growth inhibition, usual class: inhibitors; actives 12% (n = 420,000); chicken DT40 Tdp1-/-;hTDP1 cells + 20 nM CPT, ATP luminescence, 48 h; also: potency is read from the fitted curve at half-maximal effect; nearly all actives have a fitted effect of over 55% in size
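Chicken DT40 Tdp1-/- cells complemented with human TDP1, 400 cells/well, exposed to compounds plus 20 nM camptothecin for at least 48 h at 37 C; viability read as ATP content by CellTiter-Glo luminescence.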
HT1080-NT tox: qHTS for induction of synthetic lethality in tumor cells producing 2HG: qHTS for the HT-1080-NT fibrosarcoma cell line; HT-1080-NT fibrosarcoma viability, CellTiter-Glo ATP luminescence, 48 h; actives 1.6% (n = 360,000); AID 686970, 2013; Potency, µM (doses to about 46.1 µM), for the others: at the top dose activity, negative = less viability, actives largely listed as cytotoxic;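 also: NT is the 2HG producing partner of a matched IDH1 knockdown line; potency is read from the fitted curve at half-maximal effect; 0% = DMSO-treated cells and -100% = media-only wells without cells; nearly all actives have a fitted effect of over 55% in size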
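A 48-hour cytotoxicity screen used HT-1080-NT cells plated 2 hours before compound delivery. ATP-based CellTiter-Glo luminescence measured viability, normalized to DMSO and no-cell controls.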
TDP1 cell noCPT: qHTS for Inhibitors of human tyrosyl-DNA phosphodiesterase 1 (TDP1): qHTS in cells in absence of CPT; DT40 Tdp1-/- hTDP1 cells, no CPT, ATP luminescence, 48 h; Potency, µM (top dose mostly 46.2 µM), inactives show at the top dose activity change, negative = growth inhibition, usual class: inhibitors; actives 15% (n = 420,000); also: potency is read from the fitted curve at half-maximal effect; nearly all actives have a fitted effect of over 55% in size
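Growth kinetics read by CellTiter-Glo luminescence after ≥48 hr at 37 °C. Cells: DT40 Tdp1-/- stably carrying human TDP1, 400 per well, compound exposure in the absence of CPT (DMSO vehicle).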
HT1080 IDH1KD tx: qHTS for induction of synthetic lethality in tumor cells producing 2HG: qHTS for the HT-1080-IDH1KD cell line; actives 2% (n = 360,000); Potency, µM (doses to about 46.1 µM), for inactives: at the highest dose activity, negative = toxicity, actives largely listed as cytotoxic; HT-1080 IDH1 knockdown viability, ATP luminescence, 48 h;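 also: potency is read from the fitted curve at half-maximal effect; 0% = DMSO wells and -100% = cell-free medium wells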
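Using the IDH1-knockdown HT-1080 line run in the same batch and compound series as the NT line, viability after 48 h at 37 °C was determined by CellTiter-Glo luminescence and expressed as % activity.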
IL-1B inflam inh: qHTS for Inhibitors of Inflammasome Signaling: IL-1-beta AlphaLISA Primary Screen | actives 4.7% (n = 360,000) | activity change, % at 57.5 µM | AID 743279, 2014 | THP-1 LPS/ATP IL-1B secretion, AlphaLISA, 16 h; hits give low values; in the data active = activity change below about -50%; inconclusive = mostly about -30% to -49%
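Secreted IL-1B measured by AlphaLISA bead assay after 16 h compound exposure of THP-1 cells; compounds (final up to 57.5 uM) added 1 h before LPS (250 ng/mL) and ATP (1.25 mM) stimulation; lower signal means less secretion.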
* = called active by the depositor; i = inactive; ? = inconclusive; . = not tested or not shown; ! = not confirmed by another sample; [ ] = dose if it differs, or a comment. The list is not random: actives were taken first. Their share in the collection is about 19%. Unless noted, calls follow the shape of the dose curve; as a rule, active = well fitted curve in the direction sought with a large enough effect; inconclusive = small, poorly fitted or top-dose-only effect, or another doubt; inactive = no such curve, though single readings can be large; an effect the other way counts as inactive or inconclusive. Unless noted, % is scaled to controls: 0 for no effect and ±100 for the full control effect.

SMILES | TDP1 cell CPT | HT1080-NT tox | TDP1 cell noCPT | HT1080 IDH1KD tx | IL-1B inflam inh
Cc1cccn2c(=O)c3cc(C(=O)NC4CCCC4)c(=N)n(CCc4ccccc4)c3nc12 | 2.9µM* | 11% | 3.7µM* | 3% | 28
COc1ccccc1N1CCN(C(=O)CCCN2C(=O)c3cccc4cccc(c34)C2=O)CC1 | 16µM* | -10% | 29µM* | -16% | ?
CCC(C)CCN1CCN=C1Nc1ccccc1 (stereo not given) | 0% | 0% | -4% | 0% | -8
CCN1CCN(C(=O)C(Cc2ccccc2)NC(=O)c2ccc(Cl)c(S(=O)(=O)N(C)C)c2)CC1 (stereo not given) | ? | 0% | ? | -1% | 0
CC(C)(C)c1ccc(-c2noc(CNC(=O)c3ccco3)n2)cc1 | -29% | -25% | ? | -20% | -15
COc1ccccc1C(=O)NCCC(=O)NCc1ccccn1 | -6% | -3% | -2% | 10% | -1
O=C(NCc1ccccc1)c1cc(C2CCCCN2C(=O)c2ccc3c(c2)CCO3)on1 (stereo not given) | ? | 3% | ? | 1% | -9
COC(=O)c1ccc(Nc2nc(-c3ccc(C)cc3)nc3ccccc23)cc1 | 13µM* | . | 7.3µM* | . | .
N#Cc1c(NC(=O)c2ccc([N+](=O)[O-])o2)sc2c1CCC2 | 18µM* | ? | 10µM* | ? | -94*
Cc1cccc(NC(=O)NCC(c2cccnc2)N2CCOCC2)c1 (stereo not given) | -17% | 5% | -12% | 21% | 10
O=C(N/N=C/c1ccsc1)c1cc2ccccc2o1 | 7% | 3% | -3% | 3% | -11
O=C(CSc1ccc2nnc(CCNS(=O)(=O)c3ccccc3)n2n1)Nc1nc2ccccc2s1 | ? | -12% | ? | -21% | -14
Cc1ccc(F)cc1-c1cc(C(=O)NCc2cc(C(F)(F)F)cc(C(F)(F)F)c2)[nH]n1 | 29µM* | ? | ? | ? | -15
O=C(Cc1cccs1)NCCS(=O)(=O)N1CCN(c2ccccc2F)CC1 | 7.3µM* | ? | 5.8µM* | ? | 7
COc1ccc(Cl)cc1C(=O)Nc1ccc2nc(Nc3cccc(Cl)c3)cc(C)c2c1 | 21µM* | . | 12µM* | . | .
COc1ccc(C[C@H]2CN3C(=NC[C@@H]3C(C)C)N2C[C@H](C)NC(=O)c2ccc(C)c(Br)c2)cc1 | 29µM* | -10% | 18µM* | -26% | -57*
CC(C)Cn1c(N)c(C(=O)COC(=O)CCc2nc3ccccc3c(=O)[nH]2)c(=O)n(C)c1=O | ? | -2% | -20% | -9% | 15
COc1ccccc1CN1CCC(CNS(=O)(=O)c2cc(-c3onc(C)c3C)ccc2OC)CC1 | 21µM* | 18µM* | 21µM* | 18µM* | ?
Cc1cccc(NC(=O)Cn2c(O)c(N=NC(N)=S)c3ccccc32)c1 | 23µM* | ? | 15µM* | ? | -26
COc1ccccc1C(=O)N1c2ccccc2Sc2ccccc21 | 5.8µM* | -14% | 5.8µM* | -24% | 12
COc1ccc(CCNC(=O)c2ccc(Cn3c(=O)c4ccccc4n(Cc4cccc(F)c4)c3=O)cc2)cc1OC | 16µM* | . | 16µM* | . | .
COc1cccc(C(=O)Nc2ccc(-n3nncc3-c3ccccc3)cc2)c1OC | -18% | . | -19% | . | .
CCC(=O)OCC(=O)C1(OC(=O)CC)C(C)CC2C3CCC4=CC(=O)C=CC4(C)C3(Cl)C(O)CC21C (stereo not given) | ? | . | -12% | . | .
CCOC(=O)c1c(NC(=O)Cn2nnc3ccccc32)sc2c1CCC(C)C2 (stereo not given) | 23µM* | -15% | 23µM* | -4%[9.24 µM] | -6
COc1ccc(CNC(=O)Cn2cc(C)c(=O)[nH]c2=O)cc1 | 4% | -1% | -3% | 1% | -13
SMILES | TDP1 cell CPT | HT1080-NT tox | TDP1 cell noCPT | HT1080 IDH1KD tx | IL-1B inflam inh
COc1ccc(C#Cc2cccc(-c3nc(C(=O)NCc4ccc(Oc5ccccc5)cc4)cc4c3[C@@H](CCO)N(S(=O)C(C)(C)C)C4)c2)cc1OC (stereo not given in full) | ? | 21µM* | ? | ? | -11
CC/C(C)=N/Nc1cccc([N+](=O)[O-])c1 | -23% | ? | 5% | 9.2µM* | 0
C[C@H](NC(=O)c1ccccc1)C(=O)OCC(=O)Nc1ccc(Cl)cn1 | -9% | 6% | -26% | 8% | 14
COc1ccc(-c2csc(NC(=S)NC(=O)/C=C/c3ccco3)n2)cc1Br | 1.8µM* | 3.7µM* | 3.7µM* | 2.6µM* | .
CCc1nc2ccc(C(=O)N3CCN(C(=O)c4ccco4)CC3)cn2c1N(C)Cc1cccs1 | ? | 2% | ? | 17% | 20
CCCCCCSc1ccc([C@H]2N[C@@](Cc3ccccc3)(C(=O)OC)[C@H]3C(=O)N(C)C(=O)[C@@H]23)cc1 | ? | -16% | 21µM* | -4% | ?
OC(CN1CCCCC1)Cn1c2ccccc2c2ccccc21 (stereo not given) | -13% | -10% | -14% | 1% | ?
COc1cccc(C2NC(=O)NC(C)=C2C(=O)Nc2cccc(C)c2C)c1 (stereo not given) | -1% | -1% | 2% | -4% | 0
CCOc1cc(-c2nnc(SCC(=O)NCCCOC)nc2-c2ccc(OC)c(OCC)c2)ccc1OC | -26% | . | ? | . | .
O=Cc1c(-c2ccc(Cl)cc2)oc2ccc(O)cc12 | -4% | -3% | ? | 1% | -55*
Cc1[nH]c(=O)c(C#N)cc1-c1ccncc1 | ? | ? | 0.06µM*! | -3% | -7
O=C(NCc1cccc(F)c1)C1CCN(c2nn3cc(-c4ccc(F)cc4)nc3s2)CC1 | -26% | . | ? | . | .
CC[C@H](C)[C@@H]1OC(=O)[C@@H](C)[C@@H](CC)NC(=O)[C@H](C)N(C)C(=O)C(C)(C)C(=O)C(C)NC(=O)[C@H](Cc2ccccc2)N(C)C(=O)[C@H](C(C)C)N(C)C(=O)CNC(=O)[C@H](CC(C)C)N(C)C(=O)CNC1=O (stereo not given in full) | 0.13µM* | 1.3µM* | 0.18µM* | 0.92µM* | -29
C[C@H](NC(=O)c1nc[nH]c1C(=O)NCc1ccc(CNC(=O)OC(C)(C)C)cc1)C(=O)OCc1ccccc1 | 21µM* | -9% | 16µM* | 0% | -6
CCN(Cc1ccncc1)C(=O)c1ccccc1NS(=O)(=O)c1ccc(Br)cc1 | -21% | -18% | -19% | 3% | 33
